Measurements taken from PubChem BioAssay AID1159580 (chemical genetic matrix, 2015).
Hit rate of the full screen: of about 5,500 compounds, about 2,000 (36%) were called active. Roughly 18% stayed inconclusive and do not appear here. Rule as the data show it: active = normalized growth mostly below about 0.91 (no sharp cut-off); inconclusive = no clear call, values can overlap the other calls; inactive = mostly above about 0.92. The list shows a part of the results.

Assay: chemical genetic growth profiling, strain panel (AID 1159580);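 also: tested at 20 µM; growth read once vehicle control cultures reached saturation at 30 °C; 1 = growth at the plate median or of vehicle wells; lower values mean less growth of the strain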
Details: growth OD

Measured: normalized growth

CC1CCc2cc(F)cc3c(=O)c(C(=O)O)cn1c23 (configuration not stated)
inactive: S. cerevisiae deletion strains, locus YJR075W, strain HOC1, hits give low values 0.967 | S. cerevisiae deletion strains, locus YKL009W, strain mrt4, hits give low values 0.957 | S. cerevisiae deletion strains, locus YKL068W, hits give low values 0.985 | S. cerevisiae deletion strains, locus YKL085W, strain MDH1 (second series), hits give low values 0.974 | S. cerevisiae deletion strains, locus YKL085W, strain MDH1, hits give low values 0.974 | S. cerevisiae deletion strains, locus YKL160W, strain elf1, hits give low values 0.971 | S. cerevisiae deletion strains, locus YKL190W, strain CNB1, hits give low values 0.991 | S. cerevisiae deletion strains, locus YKR001C, strain vps1, hits give low values 0.998 | S. cerevisiae deletion strains, locus YKR026C, strain gcn3, hits give low values 0.989 | S. cerevisiae deletion strains, locus YKR091W, strain srl3, hits give low values 0.994 | S. cerevisiae deletion strains, locus YLL001W, strain dnm1, hits give low values 0.966 | S. cerevisiae deletion strains, locus YLL026W, hits give low values 0.995 | S. cerevisiae deletion strains, locus YLL041C, strain sdh2, hits give low values 0.989 | S. cerevisiae deletion strains, locus YLR027C, strain aat2, hits give low values 0.988 | S. cerevisiae deletion strains, locus YLR039C, strain RIC1, hits give low values 0.892 | S. cerevisiae deletion strains, locus YLR058C, strain SHM2, hits give low values 0.983 | S. cerevisiae deletion strains, locus YLR102C, strain apc9, hits give low values 0.982 | S. cerevisiae deletion strains, locus YLR113W, strain HOG1, hits give low values 0.955 | S. cerevisiae deletion strains, locus YLR221C, strain rsa3, hits give low values 0.973 | S. cerevisiae deletion strains, locus YLR258W, strain gsy2, hits give low values 0.982 | S. cerevisiae deletion strains, locus YLR262C, strain YPT6 (second series), hits give low values 0.952 | S. cerevisiae deletion strains, locus YLR262C, strain YPT6, hits give low values 0.867 | S. cerevisiae deletion strains, locus YLR268W, strain sec22, hits give low values 0.894 | S. cerevisiae deletion strains, locus YLR320W, strain mms22, hits give low values 0.972 | S. cerevisiae deletion strains, locus YLR330W, strain CHS5, hits give low values 1.01 | S. cerevisiae deletion strains, locus YLR342W, strain FKS1 (second series), hits give low values 0.978 | S. cerevisiae deletion strains, locus YLR342W, strain FKS1, hits give low values 0.978 | S. cerevisiae deletion strains, locus YLR357W, strain rsc2, hits give low values 0.923 | S. cerevisiae deletion strains, locus YLR370C, strain arc18, hits give low values 0.991 | S. cerevisiae deletion strains, locus YLR371W, strain rom2, hits give low values 0.965 | S. cerevisiae deletion strains, locus YLR384C, strain iki3, hits give low values 0.985 | S. cerevisiae deletion strains, locus YLR418C, strain cdc73, hits give low values 0.96 | S. cerevisiae deletion strains, locus YML016C, strain PPZ1, hits give low values 0.986 | S. cerevisiae deletion strains, locus YML032C, strain rad52, hits give low values 0.95 | S. cerevisiae deletion strains, locus YML120C, strain ndi1, hits give low values 0.975 | S. cerevisiae deletion strains, locus YML124C, strain tub3, hits give low values 0.994 | S. cerevisiae deletion strains, locus YMR058W, strain fet3, hits give low values 0.998 | S. cerevisiae deletion strains, locus YMR078C, strain ctf18, hits give low values 0.961 | S. cerevisiae deletion strains, locus YMR125W, strain sto1, hits give low values 0.978 | S. cerevisiae deletion strains, locus YMR129W, hits give low values 0.992 | S. cerevisiae deletion strains, locus YMR205C, strain PFK2, hits give low values 0.968 | S. cerevisiae deletion strains, locus YMR223W, strain ubp8, hits give low values 0.992 | S. cerevisiae deletion strains, locus YMR231W, strain pep5, hits give low values 0.991 | S. cerevisiae deletion strains, locus YMR263W, strain SAP30, hits give low values 0.964 | S. cerevisiae deletion strains, locus YMR307W, strain GAS1, hits give low values 1.02 | S. cerevisiae deletion strains, locus YNL067W, strain RPL9B, hits give low values 0.962 | S. cerevisiae deletion strains, locus YNL071W, strain lat1, hits give low values 0.998 | S. cerevisiae deletion strains, locus YNL128W, strain TEP1, hits give low values 0.976 | S. cerevisiae deletion strains, locus YNL153C, strain GIM3, hits give low values 0.972 | S. cerevisiae deletion strains, locus YNL183C, strain NPR1, hits give low values 0.904 | S. cerevisiae deletion strains, locus YNL209W, strain ssb2, hits give low values 0.996 | S. cerevisiae deletion strains, locus YNL233W, strain BNI4, hits give low values 0.968 | S. cerevisiae deletion strains, locus YNL248C, strain rpa49, hits give low values 0.971 | S. cerevisiae deletion strains, locus YNL250W, strain rad50, hits give low values 0.973 | S. cerevisiae deletion strains, locus YNL271C, strain bni1, hits give low values 0.962 | S. cerevisiae deletion strains, locus YNL298W, strain CLA4, hits give low values 0.957 | S. cerevisiae deletion strains, locus YNL307C, strain MCK1, hits give low values 0.983 | S. cerevisiae deletion strains, locus YNL322C, strain KRE1 (second series), hits give low values 0.995 | S. cerevisiae deletion strains, locus YNL322C, strain KRE1, hits give low values 0.986 | S. cerevisiae deletion strains, locus YNR049C, strain mso1, hits give low values 0.987 | S. cerevisiae deletion strains, locus YNR052C, strain pop2, hits give low values 0.96 | S. cerevisiae deletion strains, locus YOL006C, strain TOP1, hits give low values 0.947 | S. cerevisiae deletion strains, locus YOL012C, strain htz1 0.784 | S. cerevisiae deletion strains, locus YOL147C, strain pex11, hits give low values 0.973 | S. cerevisiae deletion strains, locus YOR001W, strain rrp6, hits give low values 0.968 | S. cerevisiae deletion strains, locus YOR061W, strain CKA2, hits give low values 0.984 | S. cerevisiae deletion strains, locus YOR069W, strain VPS5, hits give low values 0.977 | S. cerevisiae deletion strains, locus YOR070C, strain gyp1, hits give low values 0.99 | S. cerevisiae deletion strains, locus YOR080W, strain dia2, hits give low values 0.992 | S. cerevisiae deletion strains, locus YOR083W, strain WHI5, hits give low values 0.969 | S. cerevisiae deletion strains, locus YOR106W, strain vam3, hits give low values 0.947 | S. cerevisiae deletion strains, locus YOR136W, strain idh2, hits give low values 0.98 | S. cerevisiae deletion strains, locus YOR144C, strain elg1, hits give low values 0.975 | S. cerevisiae deletion strains, locus YOR184W, strain ser1, hits give low values 0.959 | S. cerevisiae deletion strains, locus YOR231W, strain MKK1, hits give low values 0.982 | S. cerevisiae deletion strains, locus YOR265W, strain rbl2, hits give low values 0.982 | S. cerevisiae deletion strains, locus YOR270C, strain vph1, hits give low values 0.959 | S. cerevisiae deletion strains, locus YOR290C, strain snf2, hits give low values 0.955 | S. cerevisiae deletion strains, locus YOR316C, strain cot1, hits give low values 0.97 | S. cerevisiae deletion strains, locus YPL051W, strain arl3, hits give low values 0.984 | S. cerevisiae deletion strains, locus YPL055C, strain LGE1, hits give low values 0.985 | S. cerevisiae deletion strains, locus YPL078C, strain atp4, hits give low values 0.976 | S. cerevisiae deletion strains, locus YPL106C, strain sse1, hits give low values 0.963 | S. cerevisiae deletion strains, locus YPL240C, strain hsp82, hits give low values 0.974 | S. cerevisiae deletion strains, locus YPL241C, strain CIN2, hits give low values 0.997 | S. cerevisiae deletion strains, locus YPL256C, strain CLN2, hits give low values 0.974 | S. cerevisiae deletion strains, locus YPR119W, strain clb2, hits give low values 0.973 | S. cerevisiae deletion strains, locus YPR141C, strain kar3, hits give low values 0.961 | S. cerevisiae deletion strains, locus YPR163C, strain tif3, hits give low values 0.974 | S. cerevisiae deletion strains, locus YPR167C, strain met16, hits give low values 0.97 | S. cerevisiae deletion strains, strain wtn01, hits give low values 0.95 | S. cerevisiae strains, strain wild type, hits give low values 0.987
